Experimental data: PubChem BioAssay (Tox21)
Inconclusive results are not listed. Calls of active or inactive are those of the source. Unless noted, calls follow the shape of the full dose curve.

Columns and labels:
[1] = Nuclear factor erythroid 2-related factor 2/antioxidant responsive element (Nrf2/ARE) small molecule agonists: qHTS cell viability counter screen in human keratinocytes (AID 1919968; active = well fitted curve in the direction sought with a large enough effect in the repeat runs; an effect the other way counts as inactive or inconclusive; also: nearly all actives have a fitted effect of over 55% in size)
Procedure, shortened: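 Seed 1,500 KeratinoSens cells per well, then incubate 5 h at 37 C/5% CO2. Add compounds in DMSO and incubate 23 h. Add CellTiter-Fluor, wait 1 h and read fluorescence.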

[2] = Nuclear factor erythroid 2-related factor 2/antioxidant responsive element (Nrf2/ARE) small molecule agonists: luciferase reporter gene qHTS assay in human keratinocytes (AID 1919969); also: nearly all actives have a fitted effect of over 35% in size
[3] = p53 small molecule agonists, cell-based qHTS assay with human liver microsomes (AID 1963577);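 also: p53 response element beta-lactamase reporter cells with liver microsomes plus NADPH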
Procedure, shortened: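 p53RE-bla cells; 5 h settle, 37 C/5% CO2; cpd + HLM 0.5 mg/mL + NADPH 0.5 mg/mL (final); 16 h 37 C; LiveBLAzer 2 h RT dark; fluorescence readout.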

[4] = p53 small molecule agonists, cell-based qHTS assay with rat liver microsomes (AID 1963578)
Procedure, shortened: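 Rat liver microsome activation: microsomes 0.5 mg/mL, NADPH 0.5 mg/mL final; p53RE-bla cells, 16 h 37 C; LiveBLAzer readout, 2 h RT dark.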

[5] = p53 small molecule agonists, cell-based qHTS assay with human liver microsomes: qHTS cell viability counter screen (AID 1963579); also: nearly all actives have a fitted effect of over 45% in size
Procedure, shortened: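 Luminescent CellTiter-Glo read-out, 30 min at room temperature, gauged cytotoxicity in p53RE-bla cells exposed 16 h at 37 C to DMSO-dissolved compounds with metabolic activation by human liver microsomes and NADPH, each 0.5 mg/mL final.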

[6] = p53 small molecule agonists, cell-based qHTS assay with rat liver microsomes: qHTS cell viability counter screen (AID 1963580); also: nearly all actives have a fitted effect of over 45% in size
Procedure, shortened: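 Intracellular ATP, by CellTiter-Glo luminescence, defines viability. HCT-116 p53RE-bla cells, 4,000 per well, were compound-treated in the presence of rat liver microsomes and NADPH for 16 h at 37 C.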

[7] = p53 small molecule agonists, cell-based qHTS assay: qHTS cell viability counter screen (AID 1963581); also: nearly all actives have a fitted effect of over 45% in size
Procedure, shortened: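 Cells: HCT-116 with p53 response element-driven beta-lactamase. Treatment: 16 h, 37 C, compounds in DMSO. Read: CellTiter-Glo luminescence after 30 min RT.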

[8] = p53 small molecule agonists, cell-based qHTS assay (AID 1963582; active = well fitted activation curve with a large enough effect in the signal ratio in the repeat runs, not every such curve was filed as active; the % refers to the signal ratio)
Procedure, shortened: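 Quantitative HTS in p53RE-bla cells: after a 5 h settling period, compounds delivered in DMSO were left on cells for 16 h at 37 C, and reporter induction was measured as fluorescence following 2 h substrate loading.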

[9] = biological target: 5-hydroxytryptamine receptor 2A (Homo sapiens) (UniProt P28223); assay: 5-hydroxytryptamine receptor 2A (HTR2A) small molecule antagonists, cell-based qHTS assay (AID 1963586); also: nearly all actives have a fitted effect of over 45% in size
Sequence of 5-hydroxytryptamine receptor 2A (Homo sapiens) (P28223 whole entry, looked up): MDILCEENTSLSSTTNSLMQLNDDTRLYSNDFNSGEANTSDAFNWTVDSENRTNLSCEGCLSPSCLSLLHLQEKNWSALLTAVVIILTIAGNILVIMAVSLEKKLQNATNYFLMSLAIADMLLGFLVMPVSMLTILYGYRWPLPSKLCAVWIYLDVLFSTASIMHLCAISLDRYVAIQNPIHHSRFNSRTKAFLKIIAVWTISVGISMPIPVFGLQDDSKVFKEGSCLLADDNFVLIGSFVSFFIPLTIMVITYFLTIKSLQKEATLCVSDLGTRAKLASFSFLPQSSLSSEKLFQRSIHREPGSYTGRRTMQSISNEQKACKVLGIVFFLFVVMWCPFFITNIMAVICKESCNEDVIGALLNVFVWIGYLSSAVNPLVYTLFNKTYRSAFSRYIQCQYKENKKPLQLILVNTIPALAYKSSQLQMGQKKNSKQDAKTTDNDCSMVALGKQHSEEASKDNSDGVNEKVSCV
Procedure, shortened: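 Antagonist-mode intracellular calcium assay: DOI (4 nM) added after 5 min compound pre-incubation at room temperature to dye-loaded HTR2A-CHO cells. Fluorescence followed for 3 min, sampled every second.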

[10] = biological target: 5-hydroxytryptamine receptor 2A (Homo sapiens) (UniProt P28223); assay: 5-hydroxytryptamine receptor 2A (HTR2A) small molecule agonists, cell-based qHTS assay (AID 1963587); also: nearly all actives have a fitted effect of over 30% in size
Procedure, shortened: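 Kinetic calcium-flux fluorescence (2 min, 1 sec intervals) after compound addition in agonist mode. HTR2A-CHO cells were cultured 18 h, then dye-loaded 1 h at 37 C.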

[11] = biological target: Muscarinic acetylcholine receptor M1 (Homo sapiens) (UniProt P11229); assay: Cholinergic receptor muscarinic 1 (CHRM1) small molecule antagonists, cell-based qHTS assay (AID 1963588); also: nearly all actives have a fitted effect of over 40% in size
Sequence of Muscarinic acetylcholine receptor M1 (Homo sapiens) (P11229 whole entry, looked up): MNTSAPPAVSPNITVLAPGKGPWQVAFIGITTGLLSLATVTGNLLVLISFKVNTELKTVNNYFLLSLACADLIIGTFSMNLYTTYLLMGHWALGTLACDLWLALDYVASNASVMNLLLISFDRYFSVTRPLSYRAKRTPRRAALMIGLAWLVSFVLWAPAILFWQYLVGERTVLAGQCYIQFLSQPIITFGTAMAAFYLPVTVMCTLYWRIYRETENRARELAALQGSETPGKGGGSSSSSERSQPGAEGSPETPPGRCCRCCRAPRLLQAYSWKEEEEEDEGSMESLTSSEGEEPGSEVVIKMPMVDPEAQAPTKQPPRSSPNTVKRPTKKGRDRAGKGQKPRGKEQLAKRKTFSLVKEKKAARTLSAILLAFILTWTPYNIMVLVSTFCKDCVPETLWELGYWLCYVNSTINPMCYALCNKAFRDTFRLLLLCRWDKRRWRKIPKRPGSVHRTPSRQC
Procedure, shortened: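 CHRM1-CHO calcium-flux assay, antagonist mode. Cells were seeded 18 h, dye-loaded 1 h at 37 C and given compound for 5 min at RT, then acetylcholine was added at 50nM. FDSS fluorescence was read 3 min; 15 concentrations, three runs.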

[12] = biological target: Muscarinic acetylcholine receptor M1 (Homo sapiens) (UniProt P11229); assay: Cholinergic receptor muscarinic 1 (CHRM1) small molecule agonists, cell-based qHTS assay (AID 1963589); also: nearly all actives have a fitted effect of over 35% in size
Procedure, shortened: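 Agonist-mode qHTS in CHO cells stably carrying human muscarinic M1. Intracellular calcium is tracked by fluorescence every second after compound transfer; each compound runs at 15 concentrations in three independent runs.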

[13] = cAMP Responsive Elements (CRE) small molecule agonists, cell-based qHTS assay (AID 1963590)
Procedure, shortened: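 Agonist mode qHTS in CRE-bla HEK 293T cells: compounds dosed from DMSO for 3 h at 37 C/5% CO2, followed by LiveBLAzer B/G FRET substrate for 2 h at room temperature.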

[14] = cAMP Responsive Elements (CRE) small molecule antagonists, cell-based qHTS assay (AID 1963591; active = well fitted inhibition curve with a large enough effect in the signal ratio in the repeat runs, not every such curve was filed as active; the % refers to the signal ratio)
Procedure, shortened: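 Antagonist mode: test compounds are co-incubated with the adenylyl cyclase activator NKH477 (0.25 uM final) on CRE-bla HEK293T cells for 3 h at 37 °C, followed by LiveBLAzer substrate loading.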

[15] = biological target: Beta-2 adrenergic receptor (Homo sapiens) (UniProt P07550); assay: Adrenergic beta2 receptor (ADRB2) small molecule antagonists, cell-based qHTS assay (AID 1963592); also: series mostly up to about 92 µM; nearly all actives have a fitted effect of over 50% in size
Sequence of Beta-2 adrenergic receptor (Homo sapiens) (P07550 whole entry, looked up): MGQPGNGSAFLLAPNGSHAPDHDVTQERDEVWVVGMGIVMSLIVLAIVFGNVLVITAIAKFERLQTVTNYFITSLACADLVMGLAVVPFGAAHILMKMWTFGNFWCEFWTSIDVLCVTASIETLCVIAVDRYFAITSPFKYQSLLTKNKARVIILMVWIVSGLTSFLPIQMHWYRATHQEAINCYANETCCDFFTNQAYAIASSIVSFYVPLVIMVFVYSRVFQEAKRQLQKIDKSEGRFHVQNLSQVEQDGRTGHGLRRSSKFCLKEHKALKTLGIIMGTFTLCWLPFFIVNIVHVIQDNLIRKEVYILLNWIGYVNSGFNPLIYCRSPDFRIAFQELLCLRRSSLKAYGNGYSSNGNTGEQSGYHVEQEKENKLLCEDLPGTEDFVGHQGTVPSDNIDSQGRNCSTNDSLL
Procedure, shortened: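 Cells (CHO, stable ADRB2 overexpression) incubated 18-20hr at 37C; compounds added from DMSO; agonist mix (1nM isoproterenol, 100uM IBMX, 25uM Ro-20-1724) added; 0.5hr RT; d2-cAMP and anti-cAMP-cryptate added; 1hr RT; 665/615 nm read.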

[16] = biological target: Beta-2 adrenergic receptor (Homo sapiens) (UniProt P07550); assay: Adrenergic beta2 receptor (ADRB2) small molecule agonists, cell-based qHTS assay (AID 1963593);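 also: CHO cells stably overexpressing human ADRB2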
Procedure, shortened: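 CHO cells stably over-expressing ADRB2 were plated overnight at 37C, then dosed with compounds plus a stimulation mix containing 100uM IBMX and 25uM Ro-20-1724 for 0.5hr at room temperature. cAMP was measured by HTRF competition, 1hr.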

[17] = biological target: D(2) dopamine receptor (Homo sapiens) (UniProt P14416); assay: Dopamine D2 receptor (DRD2) small molecule agonists, cell-based qHTS assay (AID 1963594); also: nearly all actives have a fitted effect of over 35% in size
Sequence of D(2) dopamine receptor (Homo sapiens) (P14416 whole entry, looked up): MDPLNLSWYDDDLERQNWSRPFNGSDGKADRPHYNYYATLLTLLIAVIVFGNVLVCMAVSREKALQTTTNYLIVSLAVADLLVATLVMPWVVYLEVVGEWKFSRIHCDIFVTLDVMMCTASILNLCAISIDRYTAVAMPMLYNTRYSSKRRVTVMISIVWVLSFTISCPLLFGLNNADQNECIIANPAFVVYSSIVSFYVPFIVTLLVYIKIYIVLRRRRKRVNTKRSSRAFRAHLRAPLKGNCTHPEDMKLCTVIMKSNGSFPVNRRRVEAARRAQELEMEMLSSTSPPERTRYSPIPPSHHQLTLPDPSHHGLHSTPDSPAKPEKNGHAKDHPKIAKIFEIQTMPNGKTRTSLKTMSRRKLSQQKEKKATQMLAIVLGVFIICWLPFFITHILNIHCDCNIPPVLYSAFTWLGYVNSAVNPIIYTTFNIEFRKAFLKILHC
Procedure, shortened: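 cAMP accumulation in DRD2-HEK293 cells measured by HTRF after 1 h detection; compounds added 10 min before NKH477 (200nM […]) forskolin-analogue stimulation, 30 min at room temperature, with Ro20-1724 present at 0.1 mM final.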

[18] = biological target: D(2) dopamine receptor (Homo sapiens) (UniProt P14416); assay: Dopamine D2 receptor (DRD2) small molecule antagonists, cell-based qHTS assay (AID 1963595; active = well fitted inhibition curve with a large enough effect in the signal ratio in the repeat runs, with a control signal flat; the % refers to the signal ratio)
Procedure, shortened: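 HEK293 cells stably expressing DRD2 were preincubated with 0.1 mM Ro20-1724, then with compound for 10 min at room temperature. Cells were stimulated with 200 nM NKH477 plus 12 nM quinpirole for 30 min, and cAMP was read by HTRF.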

[19] = biological target: KiSS-1 receptor (Homo sapiens) (UniProt Q969F8); assay: Human kisspeptin (KISS1R) small molecule agonists, calcium flux assay in KISS1R-HEK293 cells (AID 1920064; active = well fitted curve in the direction sought with a large enough effect in the repeat runs; an effect the other way counts as inactive or inconclusive)
Sequence of KiSS-1 receptor (Homo sapiens) (Q969F8 whole entry, looked up): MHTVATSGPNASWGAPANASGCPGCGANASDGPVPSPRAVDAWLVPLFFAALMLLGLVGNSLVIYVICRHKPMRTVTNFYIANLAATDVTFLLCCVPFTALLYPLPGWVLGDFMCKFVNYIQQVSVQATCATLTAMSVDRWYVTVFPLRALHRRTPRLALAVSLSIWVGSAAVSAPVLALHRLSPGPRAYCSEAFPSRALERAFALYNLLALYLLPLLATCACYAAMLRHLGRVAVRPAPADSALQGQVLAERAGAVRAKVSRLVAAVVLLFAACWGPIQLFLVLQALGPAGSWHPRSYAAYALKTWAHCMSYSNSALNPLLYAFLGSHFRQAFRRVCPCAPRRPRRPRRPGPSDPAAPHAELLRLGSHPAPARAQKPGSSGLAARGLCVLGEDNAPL
Procedure, shortened: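 Cells plated and incubated 18 h; dye added, 1 h at 37 C; compounds in DMSO pinned in; signal read at 480/540 nm every second for 3 min. Each compound tested at 15 concentrations in triplicate.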

[20] = G protein-coupled receptor (GPCR) small molecule agonists, calcium flux assay: HEK293 wild type cell line counter screen (AID 1920065)
Procedure, shortened: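 Counter-screen of the Tox21 10K library for non-specific calcium release: dye-loaded cells received compounds in DMSO and were monitored by kinetic fluorescence (480/540 nm, 3 min). Fifteen concentrations, run in triplicate.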

Measured: Potency

c1ccc2c(c1)Oc1ccccc1S2
inactive: [1] | [2] | [3] | [4] | [5] | [6] | [7] | [8] | [9] | [10] | [11] | [12] | [13] | [14] | [15] | [16] | [17] | [18]

CC1(C)C(O)C(C)(C)C1O (centres undefined)
inactive: [1] | [2] | [3] | [4] | [5] | [6] | [7] | [8] | [9] | [11] | [12] | [13] | [14] | [15] | [16] | [17] | [18]

CCOc1ccccc1OCC
inactive: [1] | [2] | [3] | [4] | [5] | [6] | [7] | [8] | [9] | [10] | [12] | [14] | [15] | [17] | [18]

O=S(=O)(O)C(F)(F)F
inactive: [1] | [2] | [19] | [20] | [3] | [4] | [5] | [6] | [7] | [8] | [9] | [10] | [11] | [12] | [13] | [14] | [15] | [16] | [17] | [18]

C=CCOC(=O)CCCCCC
inactive: [1] | [2] | [19] | [20] | [3] | [4] | [5] | [6] | [7] | [8] | [9] | [10] | [11] | [12] | [13] | [14] | [15] | [17] | [18]

CC[C@H](C)[C@H](N)C(=O)O
inactive: [1] | [2] | [19] | [20] | [3] | [4] | [5] | [6] | [7] | [8] | [9] | [10] | [11] | [12] | [13] | [14] | [15] | [18]

CC(O)C(CO)C(C)O (centres undefined)
inactive: [1] | [2] | [3] | [4] | [5] | [6] | [7] | [8] | [9] | [10] | [11] | [12] | [13] | [14] | [16] | [17] | [18]
